Screen size: about 410,000 compounds; about 310 (0.076%) were called active. About 2% were inconclusive and are not listed. This is one part of a sample in which actives are shown more often than they occur. Calls follow the shape of the dose curve; as a rule, active = well fitted curve in the direction sought with a large enough effect; inconclusive = small, poorly fitted or top-dose-only effect; inactive = flat fitted curve, though single readings scatter.
Target: DNA dC->dU-editing enzyme APOBEC-3G (Homo sapiens) (UniProt Q9HC16)
Assay: qHTS for Inhibitors of Vif-A3G Interactions: qHTS;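 also: hits raise eYFP signal because A3G escapes Vif-driven loss; nearly all actives have a fitted effect of over 60% in size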
Details: HeLa A3G-eYFP + Vif (tagged APOBEC3G with the HIV-1 protein that degrades it), YFP fluorescence, overnight; series mostly up to 46.1 µM
Excerpt: The recent discovery and characterization of host restriction factors, which provide a potent defense to invading retroviruses, has provided new targets for antiviral drug development. APOBEC3G (A3G) and APOBEC3F (A3F) are potent cytidine deaminases that block HIV-1 replication; HIV-1 expresses the Vif protein, which counteracts A3G and A3F by binding to them and inducing their proteasomal degradation. The Vif-A3G and Vif-A3F interactions provide two potential targets for development of small molecules which can interfere with the ability of Vif to degrade A3G or A3F. […] To identify inhibitors that can interfere with Vif mediated degradation of A3G and A3F, we have developed Hela cell lines that stably express A3G or A3F tagged with eYFP at the C-terminal end (A3G-eYFP or A3F-eYFP, respectively) and Vif. In the absence of an inhibitor, Vif induces degradation of A3G-eYFP and A3F-eYFP, and the cells are not fluorescent. In the presence of an inhibitor, it is expected that Vif will be unable to degrade A3G-eYFP and/or A3F-eYFP, resulting in an increase in yellow fluorescence. In this assays Vif A3G was screened against the Molecular Library Small Molecule Repository (MLSMR). NIH Chemical Genomics Center [NCGC] NIH Molecular Libraries Probe Centers Network [MLPCN] MLPCN Grant: MH093245 Assay Submitter (PI): Vinay Pathak, National Cancer Institute
5 uL of 700 cells/well of A3G-YFP cells are dispensed into black, clear bottom plates. The plates are incubated overnight at 37 deg C. 23 nL of compounds are added by pintool. The plates are incubated overnight at 37 deg C and then read on the TTP Acumen (Ex 488/ Em 500-530).

Sequence of DNA dC->dU-editing enzyme APOBEC-3G (Homo sapiens) (Q9HC16 whole entry, looked up): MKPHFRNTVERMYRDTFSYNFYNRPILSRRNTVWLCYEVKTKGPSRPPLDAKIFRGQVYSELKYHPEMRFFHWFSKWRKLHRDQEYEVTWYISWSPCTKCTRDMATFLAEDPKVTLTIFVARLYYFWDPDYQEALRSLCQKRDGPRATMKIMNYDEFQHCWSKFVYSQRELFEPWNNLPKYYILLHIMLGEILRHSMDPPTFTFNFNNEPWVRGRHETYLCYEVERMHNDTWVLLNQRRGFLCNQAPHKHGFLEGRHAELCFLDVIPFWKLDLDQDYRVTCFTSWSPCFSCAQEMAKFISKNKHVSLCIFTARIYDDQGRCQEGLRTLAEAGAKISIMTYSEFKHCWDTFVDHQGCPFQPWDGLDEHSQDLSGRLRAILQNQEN

Potency, inactive:
OC(Cc1ccc2ccccc2n1)c1ccc(Cl)c(Cl)c1 (stereo not given)
Cc1ccccc1NC(=O)Cn1c(=O)n(Cc2ccco2)c(=O)c2ccc(C(=O)NC3CCCC3)cc21
CCOc1ccc(S(=O)(=O)c2cn(Cc3ccccc3)c3ccc(OCC)cc3c2=O)cc1
O=C(Nc1ccccc1C(F)(F)F)c1nc(S(=O)(=O)Cc2ccccc2F)ncc1Cl
CN(C)c1ccc(/C=C2\C=Cc3ccccc32)cc1Br
CC(NC(=O)c1cc2c(=O)n3ccccc3nc2n(C(C)C)c1=N)c1ccccc1 (stereo not given)
CCN1CCN(CCCNC(=O)c2ccc3c(c2)sc2nc(-c4ccc(OC)cc4)cn23)CC1
C=CCOc1cccc(C2NC(=O)c3ccccc3O2)c1 (stereo not given)
CC(C)(C)NC(=O)CSc1nc(-c2ccc(F)cc2)cc(C(F)(F)F)n1
Cc1c(C(=O)Nc2cccc(Cl)c2)oc2ccc(S(=O)(=O)N3CCOCC3)cc12
O=C1NC(c2ccccc2)Oc2ccccc21 (stereo not given)
Cc1cc(C)c2oc(C(=O)Nc3c(C(=O)Nc4ccccc4)oc4ccccc34)cc(=O)c2c1
COC(=O)c1ccc(OC)c(Cn2c(=O)n(Cc3ccccc3)c(=O)c3c2c2cc(OC)ccc2n3C)c1
CCOc1ccc(N(CC)S(=O)(=O)N2CCCC(C(=O)Nc3ccc(C(C)=O)cc3)C2)cc1 (stereo not given)
O=C1CCC[C@@H]2C[C@@]3(C[C@@H]4CCN1[C@H]24)Nc1ccccc1NC3=NCc1ccccc1
CCOC(=O)c1ccc(NC(=O)c2c(NCc3cccs3)sc3c2CCCC3)cc1
Cc1cccc(N2CCN(S(=O)(=O)c3ccc4[nH]c5c(c4c3)CCCCC5)CC2)c1C
CC1(C)Cc2ccccc2-c2c[nH]c(=O)n21
CCN(CC)c1ccc(/C=C/c2c(C)cnc3ccc(C)cc23)cc1
Cc1c(-c2nsc(NC(=O)c3cccc(Cl)c3)n2)nnn1-c1ccccc1C(F)(F)F
CC(C)Sc1oc(-c2cccs2)nc1S(=O)(=O)c1ccc(Cl)cc1
COc1ccc(N2CCN(c3nc(-c4ccccc4F)nc4ccccc34)CC2)cc1
Cc1ccc(C)c(Cn2c(C(=O)O)c(CNCc3cccs3)c3ccccc32)c1
Cc1ccc(NC(=O)CCCn2c(=O)c3cccn3c3ccccc32)cc1Cl
N#Cc1ccc[n+](CC(=O)c2ccc(O)c(O)c2)c1
C=COC(=O)N1CCN(/[N+]([O-])=N/Oc2ccc([N+](=O)[O-])cc2[N+](=O)[O-])CC1
Cc1cccc(CNC(=O)c2cnc3sc(N4CCCCC4)nn3c2=O)c1
Cc1nc2nc(SCC(=O)N(Cc3ccccc3)C(C)C)nn2c(C)c1Cc1ccccc1Cl
Cc1ccccc1NC(=O)c1c(NC(=O)c2ccccc2F)sc2c1CCC(C)C2 (stereo not given)
CN(C)c1ccc(C=Nc2ccc(/C=C/c3ccnc4ccccc34)cc2)cc1
Cc1ccc(CSc2oc(-c3cccs3)nc2S(=O)(=O)c2ccc(C)cc2)cc1
COc1ccc(CNC(=O)c2ccc3c(c2)nc2n3CCOC2)c(OC)c1
O=C(NCC(c1ccco1)S(=O)(=O)c1cccs1)c1ccc(F)cc1 (stereo not given)
Cc1cccc(NC(=O)c2nnn(CC(=O)Nc3ccc(C(C)C)cc3)c2N)c1C
CC1CCc2noc(NC(=O)c3ccc([N+](=O)[O-])cc3)c2C1 (stereo not given)
CCC(C)NC(=O)Cn1c(=O)n(-c2ccc(Cl)cc2)c(=O)c2c3c(sc21)CCCC3 (stereo not given)
O=C1C[C@H]2C=CCc3cccc(c32)CN1Cc1ccccc1
CCCCN(CC)CCCNC(=O)Cn1ncc2c([nH]c3ccc(C)cc32)c1=O
O=C(CSc1nc(-c2cccc(F)c2)[nH]c1-c1ccccc1)Nc1ccc2c(c1)OCO2
Clc1cccc[n+]1CCCC[n+]1ccccc1Cl
CS(=O)(=O)c1ccc(-c2nnc(NC(=O)c3ccc4c(c3)OCCO4)o2)cc1
Cc1ccc(S(=O)(=O)c2nc(-c3ccco3)oc2SCC(=O)Nc2ccc(F)cc2)cc1
CN(C)c1ccc(/C=C/c2sc3ccccc3[n+]2C)cc1
Nc1ncnc2nnsc12
O=C(CCSCc1cccc(F)c1)NCc1ccccc1
Cc1ccc(-c2nn3c(=O)cc(CN4CCN(S(=O)(=O)c5ccc(Cl)cc5)CC4)nc3s2)cc1
CCn1c(=O)c(=O)n(CC)c2cc(N3CCCCC3)c(NC(=O)c3cccc(F)c3)cc21
COc1cc(NC(=O)CN2CCN(S(=O)(=O)c3ccc(Br)cc3)CC2)cc(OC)c1
CC(C)c1ccc(NC(=O)Cn2c3ncccc3c(=O)n2-c2ccccc2)cc1
Cc1cccn2c(=O)c3cc(C(=O)NC(C)c4ccccc4)c(=N)n(CCCO)c3nc12 (stereo not given)

Source: PubChem BioAssay AID602310 (National Center for Advancing Translational Sciences (NCATS), 2012)
